The record followed here is PubChem BioAssay AID1852 (Sanford-Burnham Center for Chemical Genomics, 2009).

About 1,100 (44%) of roughly 2,500 compounds were called active. So high a share suggests a set chosen from earlier hits. The list shows a part of the results. Values without a mark were called inactive.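 The calls were made as follows: active = inhibition above 50% at 4 µM in the single-point screen; inactive = inhibition of 50% or less.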

Usually inhibition stands for the relative decrease from the control value, in per cent.

The assay can be described thus: TNF-a-driven NF-kB reporter inhibitors, primary screen, selectivity assay for NOD1/NOD2 signaling inhibitor project, cell-based, HEK293T NF-kB-Luc, luminescence (AID 1852). The note with it: TNF-a induced, 14 h, at 4 µM, stronger effect = higher value.
For the compound `Cc1c(C(=O)N2CCN(Cc3ccc4c(c3)OCO4)CC2)sc2ncnc(N3CCN(c4ccccc4)CC3)c12`, the inhibition was 98.5% (active).

On to `O=C(Nc1ccc(-c2cn3ccsc3n2)cc1)c1ccc(F)c(S(=O)(=O)N2CCOCC2)c1`, for which the inhibition was 30.4%.

Regarding `O=C(CCl)N(Cc1ccccc1)c1ccccc1`, the inhibition was 89.7% (active).

With `O=C(Oc1cc2oc(=O)cc(-c3ccccc3)c2cc1Cl)C1CCCCC1`, the inhibition was 77.6% (active).

For `CCOc1cc(/C=C2\CN(CC)C/C(=C\c3ccc(O)c(OCC)c3)C2=O)ccc1O`, the inhibition was 96.7% (active).

Consider `CCN(CC)c1ccc(/C=C/c2ccc3ccc(OC)cc3[n+]2CC)cc1`, for which the inhibition was 38.2%.

Regarding `Cc1cc(NC(=O)c2ccc(C)s2)n(-c2nc3ccccc3[nH]2)n1`, the inhibition is 31.1%.

For the compound `O=c1[nH]c(CCl)nc2cc(-c3ccc(F)cc3)sc12`, the inhibition was 28.3%.

For `COc1ccc(C)cc1NC(=O)C1CCN(S(=O)(=O)c2cccc3nonc23)CC1`, the inhibition was 94.5% (active).

Take `CN(Cc1ccc(Cl)cc1)C(=O)CCl`: the inhibition was 9.6%.

Regarding `CCNS(=O)(=O)c1ccc(NC(=O)Cn2cc([N+](=O)[O-])cn2)cc1`, the inhibition was 25%.

Turning to `CN(C)S(=O)(=O)c1cc(NC(=O)CSc2nn(-c3ccc(Cl)cc3)c(=S)s2)ccc1Cl`, the inhibition is -20.5%.

As for `CC(C)CCn1c(Sc2nc3ccccc3o2)nc2c1c(=O)[nH]c(=O)n2C`, the inhibition was 26.6%.

In the case of `Cc1ccc(C(=O)Nc2ccccc2N2CCCCC2)cc1[N+](=O)[O-]`, the inhibition is -17.9%.

In the case of `COc1ccc(C(=O)CN2C(=O)c3ccccc3S2(=O)=O)cc1`, the inhibition was 92.1% (active).

Turning to `COCC1CCCN(C(=O)c2cc(COc3ccc4ncccc4c3)on2)C1` (configuration not stated), the inhibition is 33.2%.

`COc1ccc(-n2c(C)cc(C(=O)CSc3nnc(-c4cccs4)o3)c2C)cc1`: the inhibition was 71.7% (active).

As for `CS(=O)(=O)Nc1ccccc1C(=O)Nc1cc(Cl)cc(Cl)c1`, the inhibition is 74.6% (active).

`CCCCCCc1cc2cc(-c3nnc(-c4cc(OC)c(OC)c(OC)c4)o3)c(=O)oc2cc1O`: the inhibition was 69.4% (active).

Consider `C/C(=N\NC(=O)c1ccc(Cl)cc1)c1ccc(Br)s1`, for which the inhibition was 9.8%.

Consider `O=C(Nc1nnc(-c2ccc(F)cc2)o1)c1cccc([N+](=O)[O-])c1`, for which the inhibition was 89.2% (active).

As for `C=C1C(=O)O[C@@H]2C[C@@H](C)[C@@H]3C=CC(=O)[C@@]3(C)[C@@H](OC(C)=O)[C@H]12`, the inhibition is 101% (active).

Turning to `C=CC[n+]1c(-c2ccc(C)cc2)csc1Nc1ccc(NC(C)=O)cc1`, the inhibition is 99.4% (active).

For the compound `Cn1c(=O)c2c(nc(NCc3ccco3)n2C/C=C/c2ccccc2)n(C)c1=O`, the inhibition is 78.2% (active).

As to `O=C(OCn1ncc(Br)c(Br)c1=O)c1c(F)cccc1F`, the inhibition was 82.5% (active).

Regarding `CN1C(=O)C(C)(C)c2cc(S(=O)(=O)N3CCN(c4ccccc4)CC3)ccc21`, the inhibition is 16%.

As to `O=[N+]([O-])c1cccnc1S(=O)(=O)c1ccccc1`, the inhibition was 69.6% (active).

With `CCN(CC)S(=O)(=O)c1ccc(C(=O)Nc2ccc(Cc3ccncc3)cc2)cc1`, the inhibition is 63% (active).

With `CCSc1nc2c(c(=O)[nH]c(=O)n2C)n1C/C=C(/C)Cl`, the inhibition was 11.6%.

Consider `Nc1nc(CCl)nc(Nc2cccc3ccccc23)n1`, for which the inhibition is 44.3%.

Regarding `CC1Sc2ccc(S(=O)(=O)CCC(=O)N3CCN(c4ccccc4F)CC3)cc2NC1=O` (configuration not stated), the inhibition was 39.3%.

Consider `CC1CCN(C(=O)c2ccc(S(=O)(=O)Cc3cc(F)ccc3F)c([N+](=O)[O-])c2)CC1`, for which the inhibition is 50.4% (active).

Turning to `O=C(Cc1ccc(Cl)cc1)Nc1ncc([N+](=O)[O-])s1`, the inhibition is 16.3%.

`Cc1ccc(NC(=O)CC(=O)c2ccc([N+](=O)[O-])cc2)cc1S(=O)(=O)Nc1cccc(Cl)c1`: the inhibition is 15.2%.

Regarding `Oc1ccc(Cl)cc1/C=C/c1ccc2cccc(O)c2n1`, the inhibition was 8.6%.

For `c1ccc(CNc2ncnc3scc(-c4cccs4)c23)nc1`, the inhibition was 57.5% (active).

For the compound `Cc1cccc(C)c1OCC(=O)OC/C(O)=C(\C#N)c1nc2ccccc2[nH]1`, the inhibition is 101% (active).

Take `Cc1sc2nc(-c3ccccn3)[nH]c(=O)c2c1-c1ccccc1`: the inhibition is 37.1%.

For `CC(=O)NC(=C(Cl)Cl)S(=O)(=O)c1ccccc1`, the inhibition is 42.6%.

Turning to `S=C(NCCc1ccc(Cl)cc1)Nc1ccc(Cl)cc1Cl`, the inhibition was -10.9%.

Consider `O=C(CCl)NC(Cc1ccccc1)c1ccccc1` (configuration not stated), for which the inhibition is 21.3%.

Regarding `CCc1cc2c3c(c1)C(C)CC(C)(C)N3C(=O)/C2=C1\SC(=O)NC1=O` (configuration not stated), the inhibition was 6.9%.

For `CC(Sc1nnc2c(n1)[nH]c1ccccc12)C(=O)NC1CCCCC1` (configuration not stated), the inhibition is 30%.

Consider `O=C(/C=C/c1ccc(Cl)cc1Cl)N1CCN(c2ccccc2[N+](=O)[O-])CC1`, for which the inhibition was -38.9%.

Regarding `COc1cc(/C=C2\SC(N3CCC(C)CC3)=NC2=O)ccc1O`, the inhibition was 1.4%.

On to `Cc1ccc(C(=O)Nc2ccccc2C(=O)O)cc1S(=O)(=O)Nc1ccccc1`, for which the inhibition is 76.6% (active).

With `O=C(Cn1ncc(Cl)c(Cl)c1=O)c1ccc(Cl)cc1`, the inhibition is 75.4% (active).

For `CCOc1ccc2c(c1)C(=NNC(=O)c1ccncc1)c1cc(OCC)ccc1-2`, the inhibition is 106% (active).

`Cc1csc(NC(=S)Nc2cccc(Cl)c2)n1`: the inhibition was 100% (active).

For the compound `COc1ccc(-c2cc(N)n(S(=O)(=O)c3c(F)c(F)c(F)c(F)c3F)n2)cc1OC`, the inhibition was 83.8% (active).

On to `O=C(CN1CCc2cc3c(cc2C1)OCCCO3)Nc1c(F)cccc1F`, for which the inhibition is -3.8%.

Turning to `COc1cc(OC)cc(-c2nnc(NC(=O)c3ccc4c(c3)OCCO4)o2)c1`, the inhibition is 105% (active).

Regarding `C/C(=N\NC(=O)c1cccc(Br)c1)c1ccccn1`, the inhibition is 98% (active).

Regarding `Nc1nccc(-c2ccc(-n3cnc4ccccc43)cc2)n1`, the inhibition was 67% (active).

Take `CC1CC(C)C[N+](=C2C=C(N3CCCC3)CC(C)(C)C2)C1` (configuration not stated): the inhibition was 49.7%.

Turning to `COCCCN(C(=O)Cc1ccc(Cl)c(Cl)c1)c1c(N)n(Cc2ccccc2)c(=O)[nH]c1=O`, the inhibition is 7.8%.

Take `Cc1ccc(OCC(=O)c2cc(C)n(-c3ccccc3)c2C)c([N+](=O)[O-])n1`: the inhibition is 72.3% (active).

Turning to `CCOc1ccc(-n2c(C)c(C(C)=O)c3cc(O)ccc32)cc1`, the inhibition was 40.7%.

Consider `CC(C)c1ccc(S(=O)(=O)/N=C2/C=C(Sc3ncn[nH]3)C(=O)c3ccccc32)cc1`, for which the inhibition is 84.1% (active).

`O=C(Nc1ccc2nc3n(c(=O)c2c1)CCCCC3)c1cc([N+](=O)[O-])ccc1F`: the inhibition was 37.4%.

`Cc1ccc(S(=O)(=O)c2c(C(=O)c3ccccc3)cnc3cc4c(cc23)OCCO4)cc1`: the inhibition is 1.5%.

As to `COc1ccc(/C=C2\SC(=S)N(CCCC(=O)NNC(=O)c3ccccc3O)C2=O)cc1`, the inhibition was 35.4%.

For the compound `Nc1ncncc1-c1ccc2ccccc2c1`, the inhibition was 16.7%.

Consider `CCn1c(Oc2ccccc2F)nc2c1c(=O)n(C)c(=O)n2C`, for which the inhibition is 69.1% (active).

Turning to `O=C1C(Cl)=C(Nc2ccccc2)C(=O)c2ccccc21`, the inhibition was -83.5%.

In the case of `CCN1C/C(=C/c2ccc(OC)c(O)c2)C(=O)/C(=C/c2ccc(OC)c(O)c2)C1`, the inhibition is 101% (active).

On to `Cc1oc(-c2cccc3ccccc23)nc1CN1CCN(c2ncnc3ccccc23)CC1`, for which the inhibition is 43%.

As for `C=CCN(CC=C)C(=S)NC(=O)c1ccc(-c2ccccc2)cc1`, the inhibition was 104% (active).

For `Cn1c(O)c(N=NC(=S)Nc2ccccc2F)c2cc(S(=O)(=O)N3CCOCC3)ccc21`, the inhibition is 12.5%.

On to `CCCNc1c(NS(=O)(=O)c2ccc3c(c2)CCCC3)c(=O)oc2ccccc12`, for which the inhibition is -3.6%.

Regarding `O=C(c1[nH]nc2c1CCc1ccccc1-2)N1CCN(Cc2ccc3c(c2)OCO3)CC1`, the inhibition is 45.6%.

Regarding `O=C1N/C(=N\N=C\c2ccccn2)SC1Cc1cccc(SC(F)F)c1` (configuration not stated), the inhibition was 109% (active).

For `CCCN(CCC)c1ncnc2nc[nH]c12`, the inhibition was 83.4% (active).

Regarding `COc1nc(Nc2nc3ccccc3c(=O)[nH]2)nc2ccc(C)cc12`, the inhibition is 67.4% (active).

Take `O=C(Nc1nnc(SCc2c(Cl)cccc2Cl)s1)c1cccc([N+](=O)[O-])c1`: the inhibition is 83.1% (active).

As for `Nc1nc(CCl)nc(Nc2ccc3ccccc3c2)n1`, the inhibition was -13.4%.

Turning to `CCOc1cccc(-c2c(C(=O)N/N=C(\C)c3ccccn3)nnn2-c2nonc2N)c1`, the inhibition is 66.7% (active).

For `O=C(N/N=C/c1ccc([N+](=O)[O-])s1)c1cccc(Br)c1`, the inhibition is 66.8% (active).

With `O=C(COc1ccc(C(=O)c2ccccc2)cc1)Nc1cccnc1`, the inhibition was 46.8%.

Consider `COc1ccc2cc3c(N)nn(C(=O)c4cccc(F)c4)c3nc2c1`, for which the inhibition is 79.2% (active).

For the compound `O=C(Nc1nc(-c2ccc3c(c2)OCO3)cs1)c1ccncc1`, the inhibition was 34.9%.

Turning to `C/C(=N\NC(=O)c1c(C)nc2ccccn12)c1ccc(O)cc1O`, the inhibition is 69.2% (active).

Turning to `CCN1/C(=C/c2ccc3cccc(C)c3[n+]2CC)Sc2ccccc21`, the inhibition is 61.9% (active).

With `Cc1nc(Sc2nnnn2C)c2c3c(sc2n1)CCC3`, the inhibition is 25.5%.

Turning to `COc1ccc(NC(=O)/C(Cl)=C(/Cl)S(=O)(=O)Cc2ccc(C)cc2)cn1`, the inhibition is 108% (active).

As to `S=C(Nc1ccc(Oc2ccccc2)cc1)N1CCN(c2ccccn2)CC1`, the inhibition was 21%.

Take `O=C(/C=C/c1ccncc1)c1ccc2c(c1)OCCO2`: the inhibition is -1.4%.

Turning to `Cc1ccc(-n2c(C)cc(/C=c3/sc4nc5ccccc5n4c3=O)c2C)cc1`, the inhibition is -32%.

In the case of `COc1ccccc1-c1cc(C(F)(F)F)nc(S(=O)(=O)CCCC(=O)Nc2cccnc2Cl)n1`, the inhibition was 37.1%.

Consider `COc1cc(C2CC(c3cccs3)=NN2C(=O)CCl)ccc1OC(F)F` (configuration not stated), for which the inhibition is 40.7%.

With `CCN(Cc1ccncc1)C(=O)CC1C(=O)NCCN1Cc1ccc(F)c(F)c1` (configuration not stated), the inhibition was 1.3%.

`C/C(=N\NC(=O)COc1ccccc1-c1ccccc1)c1ccccn1`: the inhibition is 106% (active).

For the compound `CC(C)(C)c1ccc(C(=O)O/N=C(\N)c2ccccc2)cc1`, the inhibition was 51% (active).

Consider `COc1cc(/C=C2\C(=N)N3N=C(S(C)(=O)=O)SC3=NC2=O)ccc1OCCOc1ccccc1C`, for which the inhibition was -26.4%.

Regarding `Brc1ccccc1OCCCCn1cnc2ccccc21`, the inhibition was -10.4%.

`Cc1cc(OCC(=O)Nc2ccncc2)cc(C)c1Cl`: the inhibition was 41%.

Regarding `CCc1cccc(NC(=O)C2CCCN(S(=O)(=O)c3cccs3)C2)c1` (configuration not stated), the inhibition was 18.2%.
